# Several values for one entry are separate records, joined by “and”; a condition that tells them apart may be missing. Identical values can stand only once. The whole screen tested about 16,000 compounds, of which about 5,700 (36%) were called active. Another 24% or so got no clear call; they are omitted. This is one part of the list. Unmarked numbers belong to inactive results. The call rests on the fitted dose curve; in most records, active means well fitted curve in the direction sought with a large enough effect; inconclusive means small, poorly fitted or top-dose-only effect, or effect the other way; inactive means no such curve, though single readings can be large or run the other way.
# Target: Cytochrome P450 1A2 (Homo sapiens) (UniProt P05177)
# Test: Cytochrome panel assay with activity outcomes
# Details: recombinant CYP, pro-luciferin dealkylation, luminescence, p450-cyp1a2; series mostly up to 57.1 µM; activity, negative = inhibition: at the top concentration
# On the % scale 0 is the no-effect control and ±100 the full control effect.
# Sequence of Cytochrome P450 1A2 (Homo sapiens) (P05177 whole entry, looked up): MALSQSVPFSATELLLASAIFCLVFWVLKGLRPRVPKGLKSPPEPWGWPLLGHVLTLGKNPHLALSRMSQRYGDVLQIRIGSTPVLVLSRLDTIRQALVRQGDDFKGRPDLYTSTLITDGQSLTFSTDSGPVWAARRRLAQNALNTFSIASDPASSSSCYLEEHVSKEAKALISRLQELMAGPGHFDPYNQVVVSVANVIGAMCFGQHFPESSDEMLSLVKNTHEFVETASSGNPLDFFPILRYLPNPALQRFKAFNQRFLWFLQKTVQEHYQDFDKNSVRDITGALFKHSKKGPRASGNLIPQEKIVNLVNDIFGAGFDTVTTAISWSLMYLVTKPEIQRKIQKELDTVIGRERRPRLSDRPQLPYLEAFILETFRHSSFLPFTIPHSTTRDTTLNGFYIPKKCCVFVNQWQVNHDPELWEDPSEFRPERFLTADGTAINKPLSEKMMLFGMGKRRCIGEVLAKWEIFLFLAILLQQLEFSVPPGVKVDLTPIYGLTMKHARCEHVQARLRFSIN
SMILES,"activity, negative = inhibition",AC50
O=C1CC(c2cccs2)c2cc3c(cc2N1)OCO3 (stereo unspecified),–,0.631 µM (active)
Cc1nc(SCC(=O)c2ccc(Cl)s2)c2oc3ccccc3c2n1,–,0.141 µM (active)
Cc1ccc(C(=O)NNC(=O)C2CCCN(c3ncccn3)C2)cc1 (stereo unspecified),-4.32%,–
CC(C)C(NC(=O)C12CC3CC(CC(C3)C1)C2)C(=O)NC1=NCCS1 (stereo unspecified),-16.5%,–
c1ccc2cc(C3=NCCN3)ncc2c1,–,0.501 µM (active)
COC(=O)[C@@H]1CC[C@H](C)[C@@H](c2ccc(C)cc2)N1C(=O)c1ccc(/C=N\OCC[C@@H]2C=C[C@H](OC(C)=O)[C@H](COC(C)=O)O2)cc1,-3.4% [at 11.4 µM],–
O=C(c1csnn1)N1CCC2(CCCN(c3ccc(-c4ccccc4)cc3)C2)CC1,-2.91%,–
Clc1ccccc1-c1nc(N/N=C/c2cccnc2)c2ccccc2n1,–,0.141 µM (active)
COc1ccc(C(=O)NCc2cn3ccccc3n2)cc1,–,10 µM (active)
CCc1ccccc1NC(=S)NCc1ccc2c(c1)OCO2,–,5.62 µM (active)
CCC(=O)Nc1ncnc2ncn(C(=O)CC)c12,-5.19% [at 11.4 µM],–
CC1(C)C2([N+](=O)[O-])CN3CC1([N+](=O)[O-])CN(C2)C3c1ccccc1 (stereo unspecified),15.2%,–
CCOC(=O)/C(C#N)=C\c1ccc(OCC(=O)Nc2ccc(C)cc2C)c(OC)c1,-9.06%,–
CN(C)CCCN1c2ccccc2Sc2ccc3ccccc3c21,-2.18% [at 2.29 µM],–
O=[N+]([O-])c1ccc(/C=N/n2c(COc3ccccc3)n[nH]c2=S)cc1,–,2.82 µM (active)
O=C(NCCc1ccc(Cl)cc1)Nc1cccc(Cl)c1,–,4.47 µM (active)
CN(Cc1ccco1)c1ncnc2ccc(-c3ccccc3Cl)cc12,–,2 µM (active)
Cc1ccc(NCC(=O)N/N=C\c2ccc([N+](=O)[O-])o2)cc1,–,1.41 µM (active)
CC1(C)CCCN(C(=O)c2coc(=O)c(Br)c2)C1,-24%,–
C=CCNC(=S)N/N=C/c1ccc(-c2cc(Cl)ccc2Cl)o1,–,0.112 µM (active)
CN(C)C(=O)c1ccc(-c2cncnc2-n2ccnc2)cc1,–,20 µM (active)
C/C(=N/S(=O)(=O)c1ccc(Cl)c(Cl)c1)OCC(C)(C)C,-4.08% [at 11.4 µM],–
CN(Cc1ccco1)c1ccnc(-c2ccccc2C(F)(F)F)n1,–,2.51 µM (active)
O=c1cc(N2CCOCC2)oc2c(-c3ccccc3)cccc12,–,1.58 µM (active) and 200 nM (active)
O=C(Nc1cccc(F)c1)N1CCC2(CC1)CCN(C(=O)c1cnccn1)CC2,4.45%,–
CC(C)(C)c1ccc(OC(=O)Nc2ccc(O)c(C(=O)O)c2)cc1,6.5% [at 2.29 µM],–

SMILES,"activity, negative = inhibition",AC50
COc1cc(C(=O)NCCC(C)C)c([N+](=O)[O-])cc1OC,-14%,–
CCC1NC(=S)N(C2CCCCC2)C1=O (stereo unspecified),-4.86%,–
CCCNC(=O)CSc1nc(-c2cccs2)cc(C(F)(F)F)n1,–,2.51 µM (active)
Cc1cc(C)c(O)c(Cc2cccc(Cc3cc(C)cc(C)c3O)c2O)c1,-14.7% [at 2.29 µM],–
Cc1ccc(C2Nc3ccccc3C(=O)N2Cc2ccco2)cc1 (stereo unspecified),–,15.8 µM (active)
CC(C)NC(=O)N1CCCC2(CCN(C(=O)c3cc(C(F)(F)F)cc(C(F)(F)F)c3)CC2)C1,-10.6%,–
CCN(CC)CCOC(=O)C(c1ccccc1)c1ccccc1,–,5.01 µM (active)
COc1ccccc1-c1ccc2ncnc(NCc3ccccc3)c2c1,–,2 µM (active)
COc1ccc(CNc2ccnc(-c3c(C)noc3C)n2)c(OC)c1,–,1.26 µM (active)
N#Cc1ccc(C(c2nnnn2Cc2ccccc2)N2CCCC2)cc1 (stereo unspecified),-1.04%,–
Cc1cc(NC(=S)NC(=O)CC(C)C)ccc1Br,–,5.62 µM (active)
O=[N+]([O-])c1ccc(/C=N/N/C(=N/c2ccccn2)c2ccccn2)cc1,–,12.6 µM (active)
COc1ccc(-c2cc(C(F)(F)F)nc(SCc3cccc(C(=O)O)c3)n2)cc1,–,7.08 µM (active)
CO[C@@H]1COC(=O)[C@H](C)NC(=O)[C@@H](C)COC(=O)CCC[C@H]1C,-10.3% [at 11.4 µM],–
Cc1nc2cnc(N3CCOCC3)nc2n(Cc2cccs2)c1=O,–,2 µM (active)
CCOC(=O)CCCc1c[nH]c2ccccc12,–,2.51 µM (active)
NC(=O)CN1CCOCCOCCOCCOCCOCC1,-6.19%,–
O=C(O)c1cc2ccccc2c(S(=O)(=O)O)c1O,6.64% [at 11.4 µM],–
Cc1cc(Br)ccc1NCc1ccccn1,–,1.12 µM (active)
CN(C)c1ncc2nc(-c3ccccc3)c(=O)n(C3CC3)c2n1,–,2.51 µM (active)
O=c1c(C=Nc2ccc(Oc3ccccc3)cc2)c[nH]n1-c1cccc(Cl)n1,-27.8%,–
CCC(=O)OCC(=O)[C@@]1(OC(=O)CC)[C@H](C)C[C@@H]2[C@H]3CCC4=CC(=O)C=C[C@]4(C)[C@]3(Cl)[C@@H](O)C[C@@]21C,-7.99% [at 25.6 µM],–
CC(C)NC(=O)CC(=O)N/N=C/c1ccc(Br)cc1,–,1.41 µM (active)
O=C(NCC1CCC(C(=O)O)CC1)OCc1ccccc1 (stereo unspecified),-3.85%,–
CCSc1nc2sc3c(c2c(=O)[nH]1)CC(C)(CC)OC3 (stereo unspecified),-26.5%,–
O=c1cnc2cnc(Oc3ccccc3)nc2n1Cc1ccc(F)cc1,–,15.8 µM (active)

SMILES,"activity, negative = inhibition",AC50
CC(=O)N1CCC2(CC1)CCN(C(=O)Nc1cccc(F)c1)CC2,-4.16%,–
CC(C)On1c(SC(C)C)nc2ccccc2c1=O,–,2 µM (active)
CC(C)NC(=O)N1CCC2(CC1)CCN(C(=O)c1csnn1)CC2,8.76%,–
Cc1cc(CNC(=O)[C@@H]2C[C@H]2[C@@H](NP(=O)(c2ccccc2)c2ccccc2)c2ccccc2)nn1C,-17.4%,–
CCc1nn(C)c(-c2n[nH]c(=S)n2N)c1Cl,-0.733%,–
O=C(CN(CC1CCCO1)C(=O)CNS(=O)(=O)c1ccc(Cl)cc1)NCCc1ccccc1 (stereo unspecified),-20.7%,–
Cc1ccc(C(=O)/C=C/c2c[nH]c3ccccc23)cc1,–,5.62 µM (active)
Cn1cnc([N+](=O)[O-])c1SCC(=O)O,-9.68% [at 11.4 µM],–
CC(C)NCCCOc1ccc(Cl)cc1Br,–,0.631 µM (active)
COc1ccc(-n2c(=O)c(-c3cccs3)nc3cnc(Nc4cccc(OC)c4)nc32)cc1,-19.5%,–
COc1ccc(NC(=O)N2CC3(CCN(C(=O)c4ccco4)CC3)C2)cc1,-9.08%,–
C[C@@H]1CC[C@H]2C(=O)NC[C@@H](O)CN2[C@@H]1c1ccc(Br)cc1,-9.06% [at 11.4 µM],–
CCCCc1c2ccccc2nc2[nH]c3ccccc3c12,–,0.2 µM (active)
Cc1cccc(/C(N)=N/OC(=O)CCCN2C(=O)c3ccccc3C2=O)c1,–,15.8 µM (active)
CC(=O)N1CCc2cc(S(=O)(=O)CCC(=O)Nc3c(C)n(C)n(-c4ccccc4)c3=O)ccc21,-24.8%,–
COc1ccccc1-c1c(C)oc2c(CN3CCN(CCO)CC3)c(O)ccc2c1=O,-1.03%,–
CC(Sc1nnc(Cc2cccs2)n1C1CCCCC1)C(N)=O (stereo unspecified),-8.88%,–
Cc1n[nH]c(C)c1S(=O)(=O)N1CCC(C(=O)O)CC1,1.2%,–
Cc1ccc(NC(=S)Nc2nc(CC(=O)Nc3ccccc3)cs2)cc1,–,2.24 µM (active)
NC(=S)Nc1cccc2cccnc12,–,12.6 µM (active)
CCCC1(C)Nc2ccccc2-c2nc3ccccc3n21 (stereo unspecified),–,8.91 µM (active)
C=CC(=O)NC(C)(C)Cc1ccccc1,–,inactive
COc1ccccc1CNCCCCCCNCCCCCCCCNCCCCCCNCc1ccccc1OC,0.168%,–
O=C(NNS(=O)(=O)c1cc(Cl)cc(Cl)c1)c1sccc1-n1cccc1,–,2 µM (active)
NC(=O)C1CCN(C(=O)CN2C(=O)c3ccccc3S2(=O)=O)CC1,1.85%,–
O=c1c(-c2ccc(F)cc2)nc2cnc(N3CCNCC3)nc2n1Cc1cccs1,–,10 µM (active)

SMILES,"activity, negative = inhibition",AC50
CC(C)COP(=O)(OCC(C)C)C(O)c1ccccc1F (stereo unspecified),-3.98%,–
CC(=O)OC[C@H]1O[C@@H](CCO/N=C2/[C@H]3O[C@@H]3[C@@H](O)[C@H]3[C@H]2CCn2c(=O)n(-c4ccccc4)c(=O)n23)C=C[C@@H]1OC(C)=O,-3.93% [at 11.4 µM],–
CC(C)CN1CCCC2(CCN(C(=O)c3cccn3C)CC2)C1,12.9%,–
Cc1n[nH]c(=O)nc1NCc1ccccc1Cl,-20%,–
Cc1cccc(C)c1NC(=O)c1cc2c(=O)c3ccccc3oc2nc1C(F)(F)F,-28.1%,–
N#CCCn1c(=O)c(-c2ccccc2)nc2cnc(Oc3cccc(Cl)c3)nc21,–,2.51 µM (active)
CC1(C)OC[C@@H]2O[C@H](n3cnc4c(N)nc(Cl)nc43)[C@@H](OS(C)(=O)=O)[C@@H]2O1,-14.5% [at 2.29 µM],–
O=C(O)CN1CCN(Cc2ccc(F)cc2Cl)C1=O,–,5.62 µM (active)
Cn1nc(C(F)(F)F)c(/C=N/OC(=O)c2ccccc2Cl)c1SCc1ccc(Cl)cc1,–,2.82 µM (active)
O=C(/C=C\c1ccccc1)c1ccccc1O,-10.2% [at 11.4 µM],–
CC(=O)/C=C/c1ccc2ccccc2n1,–,2.51 µM (active)
CCCn1cnc2c(SCc3ccc(Cl)cc3)nc(N)nc21,–,1.26 µM (active)
O=C(Nc1cccc(NC(=O)c2ccccc2[N+](=O)[O-])n1)c1ccccc1[N+](=O)[O-],–,8.91 µM (active)
CC(C)=CCC/C(C)=C/CO/N=C1/C[C@@H](O)[C@@H](O)[C@@H]2[C@H]3C(=O)N(c4ccc(F)cc4F)C(=O)[C@@H]3CC[C@H]12,-0.361% [at 11.4 µM],–
CCCCCCCCCCCC(=O)O[C@H](CC(=O)O)C[N+](C)(C)C,3.19%,–
Cc1cnc(CNc2nc(-c3ccccc3C)nc3ccccc23)cn1,–,3.16 µM (active)
CN(C)C(=O)c1ccc(-c2ccc3ncnc(N4CCNCC4)c3c2)cc1,-13.6%,–
COCCNC(=O)C1CCN(S(=O)(=O)N2CCC3(CC2)OCCO3)CC1,-13.7%,–
C=C1C(=O)C=C2CN(C(=O)c3ccccc3)[C@@](Cc3ccc(OC)cc3)(C(=O)OC)[C@@H]12,–,15.8 µM (active)
COc1cccc(Nc2ncc3ncc(=O)n(Cc4cccs4)c3n2)c1,–,1.58 µM (active)
Cc1ccc(C(=O)N/N=C/c2sc(=O)n(Cc3cccc(C(=O)O)c3)c2Cl)cc1,19%,–
C/C(=N\NC(N)=O)c1ccc(Cl)cc1,–,3.16 µM (active)
c1ccc(-c2nc(CSc3n[nH]c(-c4cccs4)n3)cs2)cc1,–,2.82 µM (active)
